Source: PubChem BioAssay (National Center for Advancing Translational Sciences (NCATS))
MCF10A rereplic – inducers of DNA re-replication in MCF 10A breast cells; MCF 10A DNA re-replication, Hoechst nuclear intensity, 48 h; Potency, µM (doses to about 46.1 µM), inactives show at the highest dose activity, positive = re-replication, hits mostly activators; actives 2.9% (n = 350,000); note: % of control where 0% means no effect; nearly all actives have a fitted effect of over 50% in size
ELG1 DNA repair – ELG1-dependent DNA repair inhibition | HEK293T ELG1-luciferase reporter, luminescence, 16 h; DNA damage induced by 5-fluorouridine | Potency, µM (series often up to 46.1 µM), inactives show top-dose activity change, negative = inhibition, actives largely listed as inhibitors | actives 2.3% (n = 330,000) | AID 504467; note: % is set by controls: 0 for no effect and ±100 for the full control effect; nearly all actives have a fitted effect of over 55% in size
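Cells (2,000 per well) received 5-fluorouridine plus test compound or DMSO and were incubated 16 hr at 37 °C, 5% CO2. Luciferase activity was read by luminescence 30 min after ONE-Glo addition; signal suppression marked inhibition of damage-induced ELG1 function.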
SW480 rerep – induces DNA re-replication in SW480 colon adenocarcinoma cells; Potency, µM (series often up to 46.1 µM), for the others: at the highest dose re-replication activation, actives largely listed as activators; AID 624297; actives 1.8% (n = 340,000); SW480 DNA re-replication, Hoechst DNA content imaging, 48 h; note: % of control where 0% means no effect; nearly all actives have a fitted effect of over 55% in size
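DNA re-replication was detected as more nuclei of elevated Hoechst intensity after 48 hr exposure to compound (23 nL pinned per well of 250 cells).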
VP16 counter – Gal4-VP16 reporter inhibition counter-screen; Drosophila S2 Gal4-VP16 UAS-luciferase, luminescence, 20 h; Potency, µM (highest dose often 53.6 µM), without a hit: at the highest dose activity, negative = inhibition, most hits filed as inhibitors; actives 3.5% (n = 310,000);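 note: Gal4-VP16 expression switched on by copper sulfate through the metallothionein promoter; % is set by controls: 0 for no effect and ±100 for the full control effect; nearly all actives have a fitted effect of over 50% in size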
RORgamma inh – blocks mouse ROR gamma transcriptional activity; P51450; Drosophila S2 Gal4-RORgamma UAS-luciferase reporter, 20 h; Potency, µM (doses to about 53.6 µM), without a hit: top-dose activity change, negative = inhibition, usual class: inhibitors; actives 5.4% (n = 310,000); note: % is set by controls: 0 for no effect and ±100 for the full control effect; nearly all actives have a fitted effect of over 60% in size
Target sequence (P51450 whole entry, looked up, the tested form may be a part): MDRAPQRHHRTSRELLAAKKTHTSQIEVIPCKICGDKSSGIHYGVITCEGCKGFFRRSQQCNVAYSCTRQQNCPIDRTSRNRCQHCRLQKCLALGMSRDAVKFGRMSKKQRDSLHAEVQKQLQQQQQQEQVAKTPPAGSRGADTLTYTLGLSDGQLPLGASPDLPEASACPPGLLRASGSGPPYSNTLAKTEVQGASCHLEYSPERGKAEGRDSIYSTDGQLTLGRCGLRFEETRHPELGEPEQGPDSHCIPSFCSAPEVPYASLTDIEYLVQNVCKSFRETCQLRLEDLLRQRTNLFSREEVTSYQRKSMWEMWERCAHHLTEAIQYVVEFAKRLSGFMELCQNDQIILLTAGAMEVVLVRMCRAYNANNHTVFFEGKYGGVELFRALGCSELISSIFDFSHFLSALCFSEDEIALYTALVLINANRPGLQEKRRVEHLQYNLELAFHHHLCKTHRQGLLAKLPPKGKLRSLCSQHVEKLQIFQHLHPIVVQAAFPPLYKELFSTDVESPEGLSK
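Drosophila Schneider cells stably carrying a metallothionein-driven Gal4 DBD–ROR gamma fusion and a UAS-Photinus luciferase reporter were exposed to compound for 1 hr, then induced with copper sulfate (700 uM final) for 20 hr at ambient temperature before luminescence reading.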
The depositor's hits bear a star; [ ] = another dose, or the depositor's remark. An excerpt weighted towards active compounds, which were near 10% of everything screened. Calls come from the whole dose curve; as a rule, active = well fitted curve in the direction sought with a large enough effect; inconclusive = small, poorly fitted or top-dose-only effect, or another doubt; inactive = no such curve, though single readings can be large; an effect the other way counts as inactive or inconclusive. Potency is the fitted concentration of half-maximal effect.

Cc1c(Cl)ccc2c(C(=O)NC(C)c3ccncc3)cc(-c3ccncc3)nc12 (stereo unspecified) was read as ELG1 DNA repair inconclusive, VP16 counter 13µM* and RORgamma inh inconclusive.
COc1ccc(/C=C2\SC(=S)N(CC(=O)N3CCN(C)CC3)C2=O)cc1 was read as MCF10A rereplic inconclusive, ELG1 DNA repair 12%, SW480 rerep -6%, VP16 counter 2% and RORgamma inh -12%.
Fc1ccc(-c2csc(NC(=S)Nc3ccccc3)n2)cc1 was read as MCF10A rereplic inconclusive, ELG1 DNA repair 2%, SW480 rerep -4%, VP16 counter 3.2µM* and RORgamma inh 0.89µM*.
For CCOC(=O)c1ccc(NC(=S)Nc2ccc(C)cc2)cc1 the results were MCF10A rereplic -2%, ELG1 DNA repair inconclusive, SW480 rerep 5%, VP16 counter inconclusive and RORgamma inh 13µM*.
Screening Cc1ccsc1C(=O)NNC(=O)c1csc(N2CCOCC2)n1 returned MCF10A rereplic 3%, ELG1 DNA repair 12% and SW480 rerep 2%.
`CCC(C)(C)NC(=O)COc1ccc(C(=O)c2ccccc2)cc1` gave MCF10A rereplic -1%, ELG1 DNA repair -21%, SW480 rerep 8%, VP16 counter 13µM* and RORgamma inh 34%.
For COCCNC(=S)N/N=C(\C)c1ccccc1O the results were MCF10A rereplic 4%, ELG1 DNA repair inconclusive, SW480 rerep inconclusive, VP16 counter 0.45µM* and RORgamma inh 0.2µM*.
N#CC1=C(S)N(c2ccccc2)C(c2ccco2)NC1=O (stereo unspecified) was read as MCF10A rereplic 2%, ELG1 DNA repair -11%, SW480 rerep -2%, VP16 counter -4% and RORgamma inh 25%.
`Cc1nc2oc3c(NCC4CCCO4)ncnc3c2c2c1COC(C)(C)C2` (stereo unspecified) gave MCF10A rereplic 4%, ELG1 DNA repair inconclusive, SW480 rerep -24%, VP16 counter -4% and RORgamma inh 10%.
For CC(C)=NOCC(=O)Nn1c(COc2c(C)cccc2C)nc2ccccc2c1=O the results were MCF10A rereplic 0%, ELG1 DNA repair 2%, SW480 rerep -20%, VP16 counter 7% and RORgamma inh 7%.
`c1ccc(OCCn2c(-c3ccco3)nc3ccccc32)cc1` gave MCF10A rereplic -1%, ELG1 DNA repair inconclusive, SW480 rerep 10%, VP16 counter 1% and RORgamma inh 11µM*.
For COc1cc(/C=N/Nc2ccc(F)cc2F)cc(OC)c1O the results were MCF10A rereplic 16µM*, ELG1 DNA repair inconclusive, SW480 rerep 0%, VP16 counter inconclusive and RORgamma inh -18%.
CC1=NN(C(=O)Cc2ccc([N+](=O)[O-])cc2)C(O)(c2ccccc2)C1 (stereo unspecified) was read as MCF10A rereplic 0%, ELG1 DNA repair 2%, SW480 rerep inconclusive, VP16 counter 13µM* and RORgamma inh 8.9µM*.
For O=c1[nH]c(C2CCN(S(=O)(=O)Cc3ccccc3)CC2)nc2c1nnn2Cc1ccccc1 the results were MCF10A rereplic 10%, ELG1 DNA repair 23µM*, SW480 rerep -7%, VP16 counter -27% and RORgamma inh inconclusive.
For O=C(CCc1nnc2ccc(NCc3ccccc3)nn12)NC1CCCCC1 the results were MCF10A rereplic -2%, ELG1 DNA repair 15%, SW480 rerep -5%, VP16 counter -2% and RORgamma inh 4%.
Screening O=[N+]([O-])c1cccc(N=Nc2ccc(O)cc2O)c1 returned MCF10A rereplic inconclusive and SW480 rerep 13µM*.
`COc1ccc(NC(=S)N(CCCN2CCCC2)Cc2cccs2)cc1` gave MCF10A rereplic 16%, ELG1 DNA repair 4%, SW480 rerep 24%, VP16 counter -5% and RORgamma inh 3%.
`Cc1cc(C)nc(Nc2n[nH]c(COc3ccc(Cl)cc3)n2)n1` gave MCF10A rereplic inconclusive, ELG1 DNA repair 10%, SW480 rerep -1%, VP16 counter -11% and RORgamma inh -22%.
For CCCCc1ccc(NC(=S)NN2CCOCC2)cc1 the results were MCF10A rereplic 6%, ELG1 DNA repair inconclusive, SW480 rerep 0%, VP16 counter -26% and RORgamma inh -8%.
C#CCOc1nc2c(c(=O)n(C)c(=O)n2C)n1Cc1ccccc1 was read as MCF10A rereplic 10%, ELG1 DNA repair 18µM*, SW480 rerep -10%, VP16 counter -12% and RORgamma inh inconclusive.
`S=C(NCCc1ccccc1)NN=C1CCCCCC1` gave MCF10A rereplic -2%, ELG1 DNA repair inconclusive, SW480 rerep 15%, VP16 counter 1% and RORgamma inh -15%.
`COc1cc(/C=C/C(=O)OCC(=O)NCCc2ccc(S(N)(=O)=O)cc2)ccc1OCC#N` gave MCF10A rereplic inconclusive, ELG1 DNA repair 12% and SW480 rerep 2.6µM*.
Screening CCCCn1nc(C(=O)Nc2nc3c(s2)CCCC3)c2ccccc2c1=O returned MCF10A rereplic 14%, ELG1 DNA repair 15µM*, SW480 rerep 0%, VP16 counter inconclusive and RORgamma inh 11µM*.
For CCCCN1C(=O)C(=O)c2cc(Cl)ccc21 the results were MCF10A rereplic 23µM*, ELG1 DNA repair inconclusive and SW480 rerep inconclusive.
`O=C(Nc1ccncc1)c1cc([N+](=O)[O-])ccc1Cl` gave VP16 counter inconclusive and RORgamma inh 8.9µM*.
`Cc1ccc(O)c(-c2cc(C(F)(F)C(F)F)[nH]n2)c1` gave MCF10A rereplic 12%, ELG1 DNA repair 3%, SW480 rerep 1%, VP16 counter -5% and RORgamma inh 34%[10 µM].
`CCOc1ccc(S(=O)(=O)N2CCC(C(=O)NC3CC3)CC2)cc1Cl` gave MCF10A rereplic 1%, ELG1 DNA repair -9%, SW480 rerep 11%, VP16 counter 4% and RORgamma inh 19%.
Screening O=C(CSc1ccccn1)Nc1nonc1[N+](=O)[O-] returned MCF10A rereplic 7%, ELG1 DNA repair inconclusive, SW480 rerep 2%, VP16 counter 5µM* and RORgamma inh 5.6µM*.
CCc1cc(=O)oc2c(C)c(OS(C)(=O)=O)ccc12 was read as MCF10A rereplic -5% and SW480 rerep -3%.
`C=CCN(c1ccccc1)S(=O)(=O)c1cccc(C(=O)O)c1` gave MCF10A rereplic -2%, ELG1 DNA repair 4%, SW480 rerep -11%, VP16 counter 10% and RORgamma inh -11%.
Screening Cc1ccc(C(=O)N2CCC3(CC2)Oc2ccc(F)cc2C(=O)C32CC(c3cccnc3)=NO2)s1 (stereo unspecified) returned MCF10A rereplic 16%, ELG1 DNA repair inconclusive, SW480 rerep inconclusive, VP16 counter 1% and RORgamma inh 1%.
